Several values for one entry are separate records, joined by “and”; a condition that tells them apart may be missing. Identical values can stand only once. In all, about 16,000 compounds went through this assay and about 160 (1%) were called active. Roughly 8% stayed inconclusive and do not appear here. Many of the other results were omitted from the sample, so actives are more common in it than they were. A number with no mark means an inactive call. The call rests on the fitted dose curve; in most records, active means well fitted activation curve with a large enough effect; inconclusive means small, poorly fitted or top-dose-only effect; inactive means no such curve, though single readings can be large or run the other way.
On the % scale 0 is the no-effect control and ±100 the full control effect; potency means the concentration at half of the fitted maximal effect.

Sequence of Rap guanine nucleotide exchange factor 3 (Homo sapiens) (O95398 whole entry, looked up): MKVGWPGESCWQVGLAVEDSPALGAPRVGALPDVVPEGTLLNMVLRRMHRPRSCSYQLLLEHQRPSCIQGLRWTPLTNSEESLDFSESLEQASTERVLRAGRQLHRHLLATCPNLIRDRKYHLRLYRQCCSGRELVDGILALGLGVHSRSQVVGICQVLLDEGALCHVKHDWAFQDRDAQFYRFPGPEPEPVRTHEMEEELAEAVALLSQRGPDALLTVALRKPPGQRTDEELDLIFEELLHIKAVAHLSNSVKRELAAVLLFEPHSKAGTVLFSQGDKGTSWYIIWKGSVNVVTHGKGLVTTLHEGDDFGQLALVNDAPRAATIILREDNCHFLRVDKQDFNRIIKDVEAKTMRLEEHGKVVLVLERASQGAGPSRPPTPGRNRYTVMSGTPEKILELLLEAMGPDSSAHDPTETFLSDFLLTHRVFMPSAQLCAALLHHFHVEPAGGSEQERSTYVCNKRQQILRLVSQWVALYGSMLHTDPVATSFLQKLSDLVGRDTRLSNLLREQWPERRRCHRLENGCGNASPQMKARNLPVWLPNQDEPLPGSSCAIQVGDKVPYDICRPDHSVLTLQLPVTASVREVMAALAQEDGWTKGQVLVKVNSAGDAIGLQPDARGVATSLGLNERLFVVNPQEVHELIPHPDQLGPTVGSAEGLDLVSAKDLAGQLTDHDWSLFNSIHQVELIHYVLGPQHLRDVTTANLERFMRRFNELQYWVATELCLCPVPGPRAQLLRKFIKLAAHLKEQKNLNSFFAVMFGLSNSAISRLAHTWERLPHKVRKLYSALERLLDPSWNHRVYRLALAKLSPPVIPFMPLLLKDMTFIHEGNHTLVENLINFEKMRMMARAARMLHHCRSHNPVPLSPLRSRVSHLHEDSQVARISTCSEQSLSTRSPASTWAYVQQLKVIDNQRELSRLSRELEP

The target of this test is Rap guanine nucleotide exchange factor 3 (Homo sapiens) (UniProt O95398). Put plainly: Validation qHTS for agonist of cAMP-regulated guanine nucleotide exchange factor 3 (EPAC1). Further: nearly all actives have a fitted effect of over 70% in size. As to conditions: EPAC1 Rap1b BODIPY-GDP exchange, fluorescence; max response: hits give high values, percent of cAMP control response. From the text:
Assay Provider (PI): Xiaodong Cheng Ph.D.
The University of Texas Medical Branch, […], TX
In multi-cellular eukaryotic organisms, the effects of cAMP are transduced by two ubiquitously-expressed intracellular cAMP receptors, the classic protein kinase A/cAMP-dependent protein kinase (PKA/cAPK) and the more recently discovered exchange protein directly activated by cAMP/cAMP-regulated guanine nucleotide exchange factor (EPAC/cAMP-GEF). Both PKA and EPAC are ubiquitously expressed in all tissues, and an increase in intracellular cAMP levels will lead to the activation of both PKA and EPAC. Therefore, careful dissections of the individual role and relative contribution of EPAC and PKA within the overall cAMP signaling in various model systems are critical for further elucidating the mechanism of cAMP signaling. To date no EPAC-specific antagonists and agonist, as well as isoform-specific agonists have been reported, and developing EPAC-specific pharmacological probes to determine the physiological functions that EPAC play in the overall cAMP-mediated signaling remains a major challenge within the research field. Furthermore, identified regulators of EPAC may lead to new mechanism-based therapeutic strategies specifically targeting the EPAC / cAMP-signaling components as EPAC has been implicated to play important roles in major human pathological conditions such as diabetes, heart disease, and cancer.
This qHTS will be used to screen the Molecular Libraries Small Molecule Repository (MLSMR) as a concentration-titration series using the NCGC unique quantitative screening (qHTS) platform to find activators for EPAC1. In addition, this assay will also be used as a counterscreen for the EPAC2 qHTS. This fluorescent based assay is developed and validated for EPAC1 that measures exchange using EPAC effector Rap1 complex with BODIPY-GDP, a GDP analog with a tethered fluorophores. Activators are identified by monitoring the change in fluorescence signal as the exchanged free BODIPY-GDP has a reduced fluorescence compared to Rap1-bound BODIPY-GDP. Increase in signal (activation) is the desired outcome for the EPAC1 agonist while no activity in this assay is desired for the EPAC2 agonist counterscreen.
[1] de Rooij, J., Zwartkruis, F. J., Verheijen, M. H., Cool, R. H., Nijman, S. M., Wittinghofer, A., and Bos, J.L. (1998) Nature 396, 474-477.
Briefly, three uL of reagents (100 nM EPAC1, 250 nM RAP1B-BODIPY-GDP, 50 uM GDP) were dispensed into a 1536-well Greiner black solid-bottom medium binding assay plate. Controls and test compounds (23 nL) were transferred to the plate via a Kalypsys pin tool equipped with a 1536-pin array. The plates were centrifuged at 1,000 rpm for 15 seconds followed by 5 minute incubation at room temperature. The assay plates were read at 5 minute intervals for 30 minutes in the ViewLux plate reader using 480nm excitation and 540nm emission filters. The results were normalized to the agonist positive control of 6.5 mM cAMP.
Background: Quantitative high-throughput screening tests each substance at several concentrations.
Consider `CN(C)C(=O)[C@@H]1C[C@@H](Sc2nc3ccccc3[nH]2)CN1Cc1ccc(Cl)cc1`, for which the max response was 0.834%.
Same read-out and setting: the same measure for `C=O`: -10.7%; for `CS(=O)(=O)N1CCC2(CCN(c3ccncc3)CC2)CC1`: -40.6%; for `COc1ccc(CNc2ncncc2-c2ccccc2OC)c(OC)c1`: -21.3%.
As to `CC1(C)[C@H](O[C@H]2O[C@H](C(=O)O)[C@@H](O)[C@H](O)[C@H]2O[C@@H]2O[C@H](C(=O)O)[C@@H](O)[C@H](O)[C@H]2O)CC[C@@]2(C)[C@H]1CC[C@]1(C)[C@H]2C(=O)C=C2[C@H]3C[C@@](C)(C(=O)O)CC[C@]3(C)CC[C@]21C`, the max response is 5.45%.
As for `Cc1cc(-c2ccnc(-n3ncc(C(=O)NC(C)(C)CO)c3C3CC3)n2)c(C)s1`, the max response was 5.17%.
For the molecule `Cc1csc(-c2coc3cc(O[C@@H]4O[C@H](CO)[C@@H](O)[C@@H](O)[C@H]4O)ccc3c2=O)n1`, the max response is -1.66%.
Consider `Cc1nc2cnc(Nc3ccccc3)nc2n(Cc2ccc(F)cc2)c1=O`, for which the max response is 15.4%.
`O=C(c1ccc(F)cc1)C1CCN(CCCCc2ccccc2)CC1`: the max response was -5.39%.
With `CCC1CN(CCNC(=O)c2cccc(C)n2)Cc2cc(OC)ccc2O1` (stereo not drawn), the max response was 8.26%.
In the case of `Nc1ncnc2c1c(I)cn2[C@@H]1C[C@H](N)[C@@H](O)[C@H]1O`, the max response was -1.21%.
Same read-out and setting: to `FC(F)(F)c1ccccc1-c1nc(-n2ccnc2)c2ccccc2n1` belongs 0.971%.
With `O=c1c(O)c(-c2ccc(O)cc2)oc2ccccc12`, the max response is -32.1%.
Regarding `CCCN(C/C=C\I)[C@@H]1CCc2cccc(O)c2C1`, the max response is -15.6%.
The same measure, in the same setting: the same measure for `Oc1ccc(Cl)c2c1CCC2`: -17.9%; for `CC(C(=O)O)c1ccc(C2CCCCC2)c2ccccc12` (stereo not drawn): 5.84%.
Turning to `CN1CCN2c3ccccc3Cc3ccccc3[C@@H]2C1`, the max response was -0.216%.
Take `O=C(c1cnccn1)N1CCC2(CCCN(Cc3ccccc3)C2)CC1`: the max response was -21.3%.
As for `O=C1C[C@H]2C=CCc3cccc(c32)CN1Cc1ccccc1`, the max response was -26.6%.
On to `CN(C)c1ccc(/C=C/C=C/c2ccnc3ccccc23)cc1`, for which the Potency was 112 µM (active).
Regarding `COc1ccc(/C=C2\NC(=O)[C@@H]3Cc4ccccc4CN3C2=O)cc1`, the max response was 5.8%.
On to `O=C1NC(CC(=O)N2CCC(n3c(C4CCC4)nc4cccnc43)CC2)c2ccccc21` (stereo not drawn), for which the max response was 2.72%.
The same measure, in the same setting: the same measure for `O=c1c(-c2ccc(F)cc2)nc2cnc(N3CCOCC3)nc2n1-c1ccccc1`: -86.9%; for `CC(C)C1=CC2=CC[C@@H]3[C@](C)(CO)CCC[C@]3(C)C2CC1` (stereo partly drawn): -8.55%; for `O=C(Nc1cccc(F)c1)N1CC2(CCN(C(=O)c3cnccn3)CC2)C1`: 7.33%.
Consider `O=C(O)CCc1cccnc1`, for which the max response is -31.6%.
For `COC(=O)c1ccccc1-c1cc(C)cc2c1OC(CNC(=O)C1CCOC1)C2` (stereo not drawn), the max response was 15.3%.
With `CC(C)NC(=O)N1CC[C@@]2(CCCN(C(=O)c3cccc(F)c3)C2)C1`, the max response was 17.8%.
In the case of `Clc1ccccc1-c1cc(NCCN2CCOCC2)ncn1`, the max response is -6.13%.
`N#Cc1cc2[nH]c(=O)c(=O)[nH]c2cc1[N+](=O)[O-]`: the max response was 0.579%.
`Cc1noc(C)c1-c1nccc(N2CCOCC2)n1`: the max response is 5.18%.
For `O=c1c(-c2cc(F)cc(F)c2)nc2cnc(Oc3ccccc3)nc2n1C[C@H]1CCCO1`, the max response is -26.8%.
Turning to `Nc1nc(/C(=C/CC(=O)O)C(=O)N[C@@H]2C(=O)N3C(C(=O)O)=CCS[C@H]23)cs1`, the max response was 13.2%.
In the case of `CCC1CN(CCNC(=O)c2ccsc2)Cc2cc(OC)ccc2O1` (stereo not drawn), the max response was 4.39%.
Take `Cc1[nH]c2c(C(=O)NCC3Cc4cccc(-c5cccnc5)c4O3)cccc2c1C` (stereo not drawn): the max response was 19.3%.
`CC(N)=NCc1cccc(CN)c1`: the max response is 8.83% and -11.8%.
Same read-out and setting: the same measure for `CS(=O)(=O)N1CCC[C@@]2(CCN(c3ccncc3)C2)C1`: -34%; for `CN(C)c1ccc(CN2CCOc3ccc(CN4CCC(O)(c5cccnc5)CC4)cc3C2)cc1`: -6.57%.
As to `O=C(Nc1ccc(O)cc1)c1ccccc1O`, the max response is 7.12%.
Take `O=c1[nH]c(=O)c2nc3ccccc3nc2[nH]1`: the max response is -1.62% and 3.86%.
Still for that read-out and setting: the same measure for `COc1cc(=O)n2c(c1C(=O)N(C)Cc1nonc1C)CCN(C(=O)c1ccc(C)cc1C)CC2`: -17.4%; for `CN1CCN(c2ncncc2-c2ccc(C(=O)N(C)C)cc2)CC1`: -22%; for `Cc1cccc(CN2Cc3cccc4c3[C@H](C=CC4)CC2=S)c1`: 29.3%.
For the molecule `COc1ccc2[nH]cc(CCNc3cc(-c4ccccc4CN(C)C)ncn3)c2c1`, the max response was -42%.
Still for that read-out and setting: to `c1ccc2nc(C3=NCCN3)cnc2c1` belongs 0.273%.
Take `COc1cc2c(cc1OC)CC(=O)N(CCCN(C)C[C@H]1Cc3cc(OC)c(OC)cc31)CC2`: the max response was 1.48%.
Turning to `CN1CCC2(CC1)CCN(S(=O)(=O)c1ccccc1)CC2`, the max response was 2.56%.
As for `NC(=O)C(=O)N/N=C/c1ccc([N+](=O)[O-])o1`, the max response was -37.2%.
As to `CC(C)(C)NCC(O)COc1cccc2[nH]c(=O)[nH]c12` (stereo not drawn), the max response was -8.93% and -6.11%.
As to `O=C(c1cc2ccccc2o1)N1CCN(Cc2ccccc2)CC1`, the max response is -2.2%.
With `C#CCCCCCCCCCCCCCCCC(=O)O`, the max response is -16.8% and -0.644%.
Turning to `CNc1cc(-c2c(C)noc2C)ncn1`, the max response was 2.2%.
Same read-out and setting: the same measure for `CC(C)NC(=O)N1CCCC2(CCN(C(=O)c3cccn3C)CC2)C1`: -48.1%; for `CC(Oc1ccccc1)C(=O)N[C@@H]1C(=O)N2[C@@H]1SC(C)(C)[C@@H]2C(=O)O` (stereo partly drawn): -0.674%; for `O=C(c1cc(C(F)(F)F)cc(C(F)(F)F)c1)N1CCC2(CCCN(c3ccccn3)C2)CC1`: -45%.
With `COC(C)C(C(=O)OCC1=CCN2CC[C@H](O)[C@@H]12)C(C)C` (stereo partly drawn), the max response is 5.22%.
As to `COc1ccc(Oc2ncc3nc(-c4ccc(F)cc4)c(=O)n(C)c3n2)cc1`, the max response was -48.7%.
In the case of `Cn1cccc1C(=O)N1CCC2(CC1)CN(c1cccc(-c3ccccc3)c1)C2`, the Potency is 112 µM (active).
`O=C(c1csnn1)N1CCC2(CC1)CN(c1ncccn1)C2`: the max response was 26.8%.
On to `CN(C)c1ccc(/C=C/c2c3ccccc3nc3ccccc23)cc1`, for which the max response was 23.9%.
Still for that read-out and setting: to `CC(=O)OCC(=O)[C@@]1(O)CCC2C3CCC4=CC(=O)CC[C@@]4(C)[C@]3(F)C(O)C[C@]21C` (stereo partly drawn) belongs -5.21%.
`COc1ccc(C2CC(=O)c3c(O)cc(OC4OC(COC5OC(C)C(O)C(O)C5O)C(O)C(O)C4O)cc3O2)cc1O` (stereo not drawn): the max response was -7.79%.
For `N#C/C(=C\c1ccc(O)c(O)c1)C(N)=O`, the max response is -9.7% and -17.1%.
The same measure, in the same setting: to `O=C(c1cc(C(F)(F)F)cc(C(F)(F)F)c1)N1CCC[C@@]2(CCN(c3ccccn3)C2)C1` belongs -122%; to `Cn1cc(-c2nc3cncnc3n(-c3ccccc3)c2=O)c2ccccc21`, -219%.
For the molecule `O=C(NCCN1CCOCC1)c1cnn(-c2nccc(-c3cccs3)n2)c1C1CC1`, the max response is -10.9%.
Regarding `O=C(C[n+]1cc(Br)cc2ccccc21)c1ccc(F)cc1`, the max response is 6.56%.
Regarding `Cc1cc[n+](C2CCCCC2)cc1`, the max response is -16.9%.
For `COc1cc(=O)n2c(c1C(=O)N(C)Cc1nccs1)CCN(Cc1ccc(Cl)cc1)CC2`, the max response is -7.19%.
Consider `COC1[C@H](OC(N)=O)C(O)[C@H](Oc2ccc3c(O)c(NC(=O)c4ccc(O)c(CC=C(C)C)c4)c(=O)oc3c2C)OC1(C)C` (stereo partly drawn), for which the max response is 12.3%.
Same read-out and setting: to `NNc1nnc(Cc2ccncc2)c2ccccc12` belongs 17.7%; to `COc1cc(=O)n2c(c1C(=O)NC(C)c1ccco1)CCN(C(=O)c1cn3ccc(C)cc3n1)CC2` (stereo not drawn), -8.43%.
As to `O=C(c1cc(C(F)(F)F)cc(C(F)(F)F)c1)N1CCC2(CCCN(Cc3ccncc3)C2)CC1`, the max response is -115%.
Still for that read-out and setting: to `COCCn1c(=O)c(-c2cc(F)cc(F)c2)nc2cncnc21` belongs -6.52%; to `COc1ccccc1-c1nc(NCc2cccs2)c2ccccc2n1`, -19.8%.
For `Cc1cn(C2OC[C@@H](O)[C@@H]2CO)c(=O)[nH]c1=O` (stereo partly drawn), the max response was -10%.
In the case of `O=C1CCN(CCc2ccccc2)CCN1CCOc1ccccc1`, the max response was 21.5%.
In the case of `CCC1CN(CCNC(=O)c2cccnc2C)Cc2cc(OC)ccc2O1` (stereo not drawn), the max response is 1.97%.
Same read-out and setting: to `O=C(Nc1ccccc1)N[C@H]1C[C@H](C(=O)O)Nc2cc(Cl)cc(Cl)c21` belongs 1.49%.
In the case of `CC1(C)[C@@H]2CC[C@@]1(C)[C@H](OC(=O)CSC#N)C2`, the max response is -10.5%.
Consider `FC(F)(F)c1ccccc1-c1cc(NCc2ccccc2)ncn1`, for which the max response was -105%.
As for `Cc1cnc(C(=O)N2CCOc3ccc(CN4CCCC(C(=O)c5cccnc5)C4)cc3C2)[nH]1` (stereo not drawn), the max response is -8.53%.
Take `C=CC(C1=CC(=O)C=CC1=O)c1ccc(O)cc1` (stereo not drawn): the max response is 3.74%.
The same measure, in the same setting: to `COc1ccccc1CNc1ncncc1-c1cccnc1` belongs -29.8%; to `O=C(O)C(O)[C@@](O)(Cc1ccc(O)cc1)C(=O)O` (stereo partly drawn), 6.44%.
As to `CCc1nc2cc(C(=O)NCC3CCS(=O)(=O)C3)cc(NC(=O)c3ccccc3OC)c2n1C` (stereo not drawn), the max response is -13.5%.
As to `C=C1C(=O)C23C(O)C1CCC2[C@]12COC3(O)C(O)C1C(C)(C)CC[C@H]2O` (stereo partly drawn), the max response was -116%.
For the molecule `COc1ccc(CNc2ncnc3ccc(-c4cccnc4)cc23)c(OC)c1`, the max response is -62.5%.
